From PubChem BioAssay (NCI)
This is part of a sample that, as a whole, favours compounds with a hit. Of some 83,000 tested, about 20% had one in any assay.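 Step 1: grow cells in 96-well plates. Step 2: add test compound at a single concentration. Step 3: incubate 48 h. Step 4: record percent growth.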 A number with no mark means an inactive call. The source made the active and inactive calls. How the source made its calls: active means growth percent below 10; inactive means the rest.

Tests used:
Experiment in all cases: NCI-60 one-dose screen, 48 h (100 = growth as untreated, 0 = no growth, -100 = all killed)
Conditions in all cases: 10 µM unless noted
SK-MEL-2 melanoma = system: SK-MEL-2 melanoma
EKVX NSCLC = system: EKVX NSCLC
SN12C renal = system: SN12C renal
UO-31 renal = system: UO-31 renal
TK-10 renal = system: TK-10 renal
ACHN renal = system: ACHN renal
CAKI-1 renal = system: CAKI-1 renal
A498 renal = system: A498 renal
CCRF-CEM leukemia = system: CCRF-CEM leukemia
MOLT-4 leukemia = system: MOLT-4 leukemia
SR leukemia = system: SR leukemia
RPMI-8226 leukemia = system: RPMI-8226 leukemia
OVCAR-8 ovarian = system: OVCAR-8 ovarian
OVCAR-5 ovarian = system: OVCAR-5 ovarian
OVCAR-4 ovarian = system: OVCAR-4 ovarian
SK-OV-3 ovarian = system: SK-OV-3 ovarian
IGROV1 ovarian = system: IGROV1 ovarian
OVCAR-3 ovarian = system: OVCAR-3 ovarian
HS 578T breast = system: HS 578T breast
NCI/ADR-RES ovarian = system: NCI/ADR-RES ovarian

SMILES	growth (SK-MEL-2 melanoma)	growth (EKVX NSCLC)	growth (SN12C renal)	growth (UO-31 renal)	growth (TK-10 renal)	growth (ACHN renal)	growth (CAKI-1 renal)	growth (A498 renal)	growth (CCRF-CEM leukemia)	growth (MOLT-4 leukemia)	growth (SR leukemia)	growth (RPMI-8226 leukemia)	growth (OVCAR-8 ovarian)	growth (OVCAR-5 ovarian)	growth (OVCAR-4 ovarian)	growth (SK-OV-3 ovarian)	growth (IGROV1 ovarian)	growth (OVCAR-3 ovarian)	growth (HS 578T breast)	growth (NCI/ADR-RES ovarian)
Cn1c2ccccc2c2c3[nH]c(=O)[nH]c(=O)c3c3c4ccccc4n(C)c3c21	67%	29%	33.7%	11.8%	36.4%	7.31% (active)	41.5%	-4.05% (active)	52.9%	49.4%	13.7%	33.1%	31.3%	23.8%	-10.1% (active)	48.6%	22.5%	4.89% (active)	-7.29% (active)	32.2%
COc1ccc(/C=N\NC(=O)CN2CCN(c3cc4c(cc3F)c(=O)c(C(=O)N/N=C/c3ccc(OC)cc3)cn4C3CC3)CC2)cc1	103%	71.7%	79%	57.6%	100%	89.7%	95.1%	73.6%	81.5%	60%	72.1%	69.4%	92.2%	122%	80.7%	112%	72%	85.2%	92.4%	88.2%
O=C(Cc1ccccc1)c1ccc(Cl)cc1	99%	87.4%	89%	111%	99.5%	103%	75.2%	90.9%	99.1%	84.2%	96.7%	160%	103%	83.2%	107%	107%	105%	111%	120%	96.6%
Nc1c(C(=O)Nc2cccc3c2OCCO3)sc2nc3c(cc12)CN(Cc1ccccc1)CC3	56.2%	83.3%	87.2%	60.4%	96.8%	77.2%	55.3%	37.9%	36.3%	52.5%	35.5%	77.5%	87.7%	95.3%	74.5%	89.2%	60.7%	26.7%	66%	53%
CCOC(=O)Cc1cnn(C)c1NC(=O)c1ccc(Cl)cc1NC(C)=O	84.6%	76.3%	94.8%	91.6%	78.8%	111%	64.8%	105%	97.8%	102%	104%	102%	99.8%	99.3%	110%	102%	105%	108%	97%	106%
COc1cc(/C=C2\CN(C(=O)CCN3CCC(=NO)CC3)C/C(=C\c3cc(OC)c(OC)c(OC)c3)C2=O)cc(OC)c1OC	-26.9% (active)	-36.1% (active)	-9.11% (active)	-96.2% (active)	-69.2% (active)	-44.2% (active)	-77.2% (active)	-87.2% (active)	-37.3% (active)	2.41% (active)	9.11% (active)	-40.1% (active)	1.55% (active)	-65.4% (active)	-82.4% (active)	-7.89% (active)	-53.4% (active)	-97.6% (active)	6.39% (active)	9.97% (active)
c1ccc(CSc2ncnc3nc[nH]c23)nc1	112%	99.6%	98.6%	96.4%	101%	105%	57%	102%	102%	97.7%	103%	124%	120%	96.6%	105%	116%	105%	104%	121%	103%
CCCCCCCCCCCCCCCCCCNC(=O)[C@H]1CSC(c2ccc(F)c(OC)c2)N1 (some centres undefined)	-94.1% (active)	-57.5% (active)	-79.2% (active)	45.5%	6.86% (active)	30.3%	-76.8% (active)	6.25% (active)	-36.8% (active)	-14.9% (active)	-42.1% (active)	-49.3% (active)	-28.2% (active)	-87.9% (active)	-3.83% (active)	10.5%	-6.12% (active)	-85.6% (active)	-30.7% (active)	-42.6% (active)
CCCCCCCCCc1cc(CN2CCCCC2)c(O)c(CN2CCCCC2)c1	86.7%	37.5%	71.9%	44.1%	81.1%	63.5%	57.7%	75%	61.7%	56%	7.18% (active)	23.7%	76.6%	59.8%	41.3%	78.3%	75.9%	41.9%	72.7%	58.3%
COc1ccc(-c2nn(-c3ccccc3)cc2/C=C/C(=O)OCc2cn(-c3ccc(F)c(Cl)c3)nn2)cc1	86.9%	101%	80.1%	43%	118%	83.3%	79.2%	77.3%	101%	71.2%	88.3%	75.2%	80.1%	106%	66.9%	85.3%	86.2%	68.2%	88%	73.9%
C=C1CC[C@@H]2[C@](C)(COC(C)=O)[C@H](OC(C)=O)CC[C@@]2(C)[C@@H]1CC(NCc1ccc(F)cc1)C1=CCOC1=O (some centres undefined)	73.2%	50%	46.2%	31.3%	66.6%	50.9%	46%	51.7%	9.18% (active)	-0.37% (active)	7.69% (active)		18.6%	99%	30.9%	94.3%	48.3%	23.7%	72.5%	28.3%
Nc1cc(O)cc2cccnc12	110%	104%	72.5%	48.1%	104%	77.3%	80.1%	118%	86.6%	93%	73%	68.9%	80.9%	107%	105%	83.4%		88.8%	121%	87.3%
Cc1cc(=O)oc2cc(Oc3nc(-c4cccs4)cn4c(-c5cccs5)cnc34)ccc12	69%	64%	73.8%	60.3%	53.9%	57.3%	67.8%	64.4%	94.6%	78.7%	45.6%		52.5%	93.8%	54.1%	90.6%	79.2%	68%	67.6%	53.4%
COc1ccc(CNc2nccnn2)cc1	108%	99.1%	108%	100%	93.4%	98%	97.8%	90.2%	114%	47.7%	52.1%	108%		96.4%	111%	109%	101%	105%	111%	99.4%
C/C(=C(/c1ccc(O)cc1)c1ccc(OCCN(C)C)cc1)c1ccccc1	92.3%	83.6%	84%	65%	81.5%	89.2%	84.9%	102%	94.3%	32.8%	63.7%	85.1%		87.6%	83.2%	90.2%	89.1%	90.2%	90%	81.3%
O=C1c2c[n+](Cc3ccccc3)ccc2-c2nc3ccccc3c3ccnc1c23	-53.6% (active)	-1.66% (active)	-74.2% (active)	-21.8% (active)	-20.2% (active)	-13% (active)	13.8%	-56.1% (active)	-13.1% (active)	-17.2% (active)	-8.84% (active)	-25.2% (active)		-11% (active)	-38.7% (active)	-13% (active)	-46.1% (active)	-66.8% (active)	-18.8% (active)	75.9%
